Assay outcomes from PubChem BioAssay.
These entries were drawn from the full list.
aSyn 5UTR act – Activators via SNCA 5'UTR binding, MLPCN; alpha-synuclein 5'UTR reporter, activators screen; 7.1% of 300,000 active; activity score, % (tested at 7.5 µM), hits read low; in the data active = activity score below about -60%
Numbers stand for hits; i = inactive.

SMILES	aSyn 5UTR act
O=C(O)c1ccc(-c2nc(-c3ccccc3Cl)cs2)cc1	-118.4
Cc1[nH]c2ccccc2c1C(=O)/C=C\c1ccccc1Cl	-313.7
CC(C)(C)C(=O)Nc1ccc2oc(-c3cc(F)c(F)cc3Cl)nc2c1	-252
Cc1ccc(C(=O)c2cc([N+](=O)[O-])ccc2N2CCN(C)CC2)cc1	i
COC(=O)c1cnc(SCc2ccc(C)cc2)n1C	-81
CCOc1cccc(-c2csc(C3COc4ccccc4O3)n2)c1 (stereo not drawn)	-105.9
O=C(NCCC1=CCCCC1)c1ccc(CN2CCOCC2)cc1	-73
Cc1ccc(C(=O)Oc2ccc(/C=N/NC(N)=O)cc2)cc1	-124
O=C(Nc1ccc(Cl)cc1)NC1CCCCC1	-174.8
COc1cc(NC(=O)n2ncc3cc(Cl)ccc32)cc(OC)c1	-186
Cc1ccc(S(=O)(=O)c2nc(S(=O)(=O)CCO)sc2N2CCOCC2)cc1	-95.9
CCN(CC)S(=O)(=O)c1ccc(N2CCOCC2)c(NC(=O)c2cc(-c3ccccn3)nc3ccccc23)c1	i
O=C(Nc1nc2ccsc2c(=O)s1)c1ccco1	-130
O=C(NC(=S)N1CCOCC1)c1cc2ccccc2o1	-73.5
O=C(NC1CC1)c1sc2cc(Cl)ccc2c1Cl	-96.6
Cc1cc(CNC(=O)COc2ccccc2F)c2ccccc2n1	-95.6
CN(C)c1ccc(/C=C/c2cc[n+]([O-])cc2)cc1	-114.4
CSc1ccc(C2c3[nH]c4ccccc4c3CCN2C(=O)c2ccnn2C)cc1 (stereo not drawn)	-166.1
Cn1c(NCc2cccs2)nc2ccccc21	-63
O=C(CCN1CCc2ccccc21)c1ccc2c(c1)OCCO2	-154.7
COC(=O)c1ccc(NC(=O)c2cccc(OC)c2)cc1	-255
O=C(Cc1ccc(Cl)cc1)Nc1ccc(Br)cn1	-66.0
C(=N\Nc1ccc2ccccc2n1)/c1ccc2c(c1)OCCO2	i
Nc1ccc2c(c1)COc1ccccc1O2	-133
CN(C)c1ccc(N=Nc2nc3ccccc3n2C)cc1	-116.5
SMILES	aSyn 5UTR act
COc1cc2c(cc1NC(=O)Nc1ccc(F)cc1)oc1ccccc12	-95
COCc1cc(=O)oc2cc(NC(=O)c3ccc(C(C)(C)C)cc3)ccc12	-110
CCOC(=O)c1cnn(-c2ccc(C(C)C)cc2)c1NC(=O)C1CCC1	-81.0
O=C(Nc1ccc(Cl)cn1)c1ccc2ccccc2n1	-96
Cc1ccc(OC(=O)c2ccc3nc(C)sc3c2)cc1	-76
CCCn1nnc(NC(=O)c2ccc(OC)cc2)n1	-121
O=C(OCC(=O)N1CCCC1=O)c1nc(Cl)c(Cl)c(Cl)c1Cl	-131.2
O=[N+]([O-])c1cccc(-c2cn(-c3ccccc3)c(=S)[nH]2)c1	-178.8
Cc1nc(NC(=O)c2ccco2)sc1-c1csc(Nc2ccc(Cl)cc2)n1	-69.7
O=C(/C=C/c1ccco1)Nc1ccccc1C(=O)O	-116.8
Cc1ccc(C)c(C(=O)CSc2nnnn2C(C)C)c1	-64.7
COC(=O)c1ccc(-c2noc(CN3C[C@H]4CC[C@H]3C4)n2)cc1	-119.5
COc1cccc(C(=O)Nc2ccc(C(F)(F)F)n(C)c2=O)c1	-70.7
O=C(Cc1cccs1)NCc1ccc(Cl)cc1Cl	-155
O=C(Nc1ccc(F)c(F)c1)NC1CCCCC1	-86.2
Cc1occc1C(=O)N/N=C/c1ccc(OCc2ccccc2)cc1	-138
CCOc1ccccc1C(=O)N[C@H](C(=O)Nc1nc2c(s1)CCCC2)C(C)C	-86.7
O=C(NCCO)c1ccc(CSc2nc3ccccc3[nH]2)cc1	-66
Cc1c2c(nc3ccccc13)CCC(C(C)(C)C)C2 (stereo not drawn)	-116.3
Cc1cccc(-n2ncc3c(NCc4ccco4)ncnc32)c1	-549
CC(=O)c1cccc(NC(=O)COC(=O)c2ccccc2C)c1	-101
CC1CCN(Cc2c(C(=O)N/N=C/c3cc(Cl)ccc3O)nnn2-c2nonc2N)CC1	i
O=C(Nc1ccc(N2CCCCC2)cc1)c1ccc(F)cc1	-79.7
C/C(=N\NC(=O)c1ccccc1)c1ccc(C)c([N+](=O)[O-])c1	-109
CN(C)c1nc(-c2ccc([N+](=O)[O-])cc2)cs1	-123.2
SMILES	aSyn 5UTR act
CN(C)c1ccc(P(=O)(Nc2ccc([N+](=O)[O-])cc2)N2CCOCC2)c(NC(=O)c2cccs2)c1 (stereo not drawn)	-66
O=C(c1cc(COc2ccc(F)cc2F)on1)N1CC2C[C@@H]3CC1C[C@H](C2)C3	-96.7
O=C(NC(=S)Nc1ccc(Cl)cc1)c1ccccc1	-177
CC(=O)Nc1ccc(OCc2ccc3c(c2)OCO3)cc1	-150.6
O=C(/C=C/c1ccc(O)c(O)c1)NC(=O)c1ccccc1O	-145
CC(=O)c1c(C)[nH]c(C(=O)Nc2ccc(Cl)c(S(=O)(=O)N(C)C)c2)c1C	-174.4
Cc1ccc(OCCn2c(NC(=O)c3ccco3)nc3ccccc32)cc1	i
COC(=O)c1[nH]c2ccc(Br)cc2c1NC(=O)CN1CCN(C2CCCCC2)CC1	i
O=C(c1ccco1)N1CCN(c2ccc(Cl)cc2)CC1	-130
O=c1oc2ccc3ccccc3c2cc1-c1nc2ccccc2o1	-86.9
Cc1cc(C(=O)CN2CCCCC2)c(C)n1-c1ccc(F)cc1	-129
CC(/C=N/NC(=O)c1ccc(Cn2cc([N+](=O)[O-])cn2)o1)=C\c1ccccc1	-75.0
CNc1ncc(C(=O)c2ccc(Cl)c(Cl)c2)s1	-148.5
Cc1ccc(NC(=O)/C(C#N)=C(\N)C(Cl)(Cl)Cl)nc1	-67.8
COC(=O)CCC(=O)NC(=S)Nc1sc(C)c(C)c1C(N)=O	i
CC(C)(C)c1ccc(SCCc2cccnc2)cc1	-123.0
COc1ccc(NC(=O)CSc2ccccc2)cn1	-86
CCCS(=O)(=O)c1nc(S(=O)(=O)c2ccc(C)cc2)c(N2CCOCC2)s1	-61.8
Cn1cccc1/C=C1\CCC/C(=C\c2cccn2C)C1=O	-153.8
Cc1cccc(-c2nc(N)nc(N)n2)c1	-74
O=C(/C=C/c1ccc(-c2ccccc2)o1)c1ccccc1	-66
O=C(NC(=S)Nc1ccc(N2CCOCC2)c(Cl)c1)c1cccs1	-110
O=C(Nc1ccc(Br)cc1)c1ccco1	-154.1
Cc1ccc(/C(O)=C2\C(=O)C(=O)N(Cc3cccnc3)C2c2ccccc2[N+](=O)[O-])cc1 (stereo not drawn)	-98.9
Cc1ccc(Cn2ccnc2C(=O)Nc2ccccc2)cc1	-156
SMILES	aSyn 5UTR act
CC(=O)c1c(C)nc(-c2ccc(Cl)cc2)nc1N	-239.2
COC(=O)c1ccc(N)nc1	-79
Cc1ccc2nc(-c3ccc(NC(=O)CCN4C(=O)c5ccccc5C4=O)cc3)sc2c1	-171
Cc1ccc(-c2cc(=O)c3ccccc3[nH]2)cc1	-77.0
O=C(Nc1ccc(F)cc1)c1ccccc1F	-135.0
CN(C)/C=C1\SC(=S)N(c2ccc(Br)cc2)C1=O	-99.8
Cc1ccc(-c2nc3c(=O)n(C)c4ccccc4c3o2)cc1	-72.3
Cc1nc(NC(=O)c2ccccc2)sc1-c1csc(Nc2ccc(Cl)cc2)n1	-64.6
O=C(Nc1ccccc1F)c1ccc2ncsc2c1	-175
CO/N=C/C(=N\Nc1ccc(OC)cc1)C(=O)c1ccc(OC)cc1	-71.0
Cc1ccccc1-c1nc(Cc2ccccc2)no1	-129.1
COc1ccc(/C(C)=N/Nc2cccc(C(=O)O)c2)cc1OC	-113
CCCCCC(=O)N[C@@H](c1ccccc1)[C@@H](O)C(=O)O[C@H]1C[C@@]2(O)[C@@H](OC(=O)c3ccccc3)C3[C@](C)(C(=O)[C@H](OC(C)=O)C(=C1C)C2(C)C)[C@@H](O)C[C@H]1OC[C@@]31OC(C)=O (stereo partly drawn)	i
CCN(CC)S(=O)(=O)c1ccc(N2CCOCC2)c(NC(=O)c2cc([N+](=O)[O-])ccc2Cl)c1	-164
O=c1oc2ccccc2n1CSc1nc2ccccc2s1	-99.2
CCc1cccc2c1Sc1ccccc1CC2N1CCNCC1 (stereo not drawn)	i
CC(Cc1ccccc1)C(=O)NCc1nc2ccccc2s1 (stereo not drawn)	-75.3
O=C(Nc1nc(-c2ccc3c(c2)OCO3)cs1)C1CC1	-184
Cc1ccc(NC(=O)C(=O)Nc2ccc(C)cn2)nc1	-66.5
COc1cc(C(C)=O)ccc1OCc1cc(C(=O)N(C)CCC2CCCCO2)no1 (stereo not drawn)	-187.7
